High-throughput results as filed in PubChem.
Most compounds without a hit are left out; they make up all but 1.6% or so of the library.
Sa ugtP lethal: kills S. aureus RN4220 lacking UgtP. AID 1259309. 330,000 tested, 0.54% active. growth inhibition, % (test concentration not listed). S. aureus RN4220 ugtP deletion, OD600 growth, 16 h; in the data active = growth inhibition above about 68%;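 also: plate controls were untreated wells for no effect and antibiotic for full effect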
RN4220 kill: S. aureus RN4220 growth inhibition; OD600, 16 h; inhibition, % (test concentration not listed); 330,000 tested, 0.33% active; in the data active = inhibition above about 85%;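 also: plate controls were untreated cells for no effect and reference antibiotic for full effect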
CCHF vOTU inh: CCHFV vOTU protease inhibition | Pep-AMC fluorescence | inhibition, % at 11.5 µM | 370,000 tested, 0.55% active | AID 651958; in the data active = inhibition above about 30%; also: 0% = vehicle wells with enzyme and 100% = no enzyme wells
BJeLR lethal: kills HRASV12-expressing BJeLR cells. BJeLR (HRASV12) viability, CellTiter-Glo ATP luminescence, 48 h. inhibition, % (concentration not given with the values). 300,000 tested, 0.17% active; in the data active = inhibition above about 50%
PfHsp40 rescue: compounds rescuing yeast from Plasmodium falciparum HSP40 toxicity; S. cerevisiae expressing PfHsp40, growth rescue, ATP luminescence; growth rescue, % at 12.5 µM; 340,000 tested, 0.68% active; AID 504582; in the data active = growth rescue above about 28%, passing the limit was not always enough;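 also: yeast W303a lacking pdr1 and pdr3 grown in galactose medium; growth measured after three days at 30 °C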
An asterisk follows results filed as active.

`O=C(Nc1cccnc1)Nc1cc(Cl)cc(Cl)c1` gave Sa ugtP lethal 99*, RN4220 kill 100*, CCHF vOTU inh -7, BJeLR lethal -4 and PfHsp40 rescue -2.
Screening CC(=O)Nc1sc(NN=Cc2ccc(N(C)C)cc2)nc1-c1ccc(C)cc1 returned Sa ugtP lethal -6 and RN4220 kill -3.
For CON=C(C(=O)NC1C(=O)N2C(C(=O)O)=C(COC(C)=O)CSC12)c1csc(N)n1 (stereo not drawn) the results were Sa ugtP lethal 100* and RN4220 kill 100*.
For COc1cccc(Nc2nc(-c3ccccc3)nc3ccccc23)c1 the results were Sa ugtP lethal 91*, RN4220 kill 57, CCHF vOTU inh -4, BJeLR lethal -7 and PfHsp40 rescue 38*.
For CN(C)c1ccc(/C=C/c2ccc3c4ccccc4ccc3[n+]2-c2ccccc2)cc1 the results were Sa ugtP lethal 98*, RN4220 kill 98*, CCHF vOTU inh 0 and PfHsp40 rescue 0.
`O=C(C1CCCCC1)N1CCC(c2nc3ccccc3[nH]2)CC1` gave Sa ugtP lethal 11, RN4220 kill 3, CCHF vOTU inh -13, BJeLR lethal 3 and PfHsp40 rescue 1.
Screening CN(C)c1ccc(/C=C/c2ccc3ccccc3[n+]2C)cc1 returned Sa ugtP lethal 95*, RN4220 kill 97*, CCHF vOTU inh 4, BJeLR lethal 44 and PfHsp40 rescue 53*.
Screening O=c1c2ccccc2nc(/C=C/c2ccccc2F)n1-c1ccccc1O returned Sa ugtP lethal 99*, RN4220 kill 98*, CCHF vOTU inh -3, BJeLR lethal -2 and PfHsp40 rescue 5.
Screening C[C@H]1COC2=C1C(=O)C(=O)c1c2ccc2c1CCCC2(C)C returned Sa ugtP lethal 41, RN4220 kill 8, BJeLR lethal 5 and PfHsp40 rescue 72*.
Cc1c(C(=O)O)oc2c1C(=NO)CCC2 was read as Sa ugtP lethal 6 and RN4220 kill 3.
Screening Clc1ccc(C2=NCCN2)cc1 returned Sa ugtP lethal 4, RN4220 kill 4, CCHF vOTU inh -20, BJeLR lethal 9 and PfHsp40 rescue 221*.
`Cc1[nH]cnc1C(=O)NN=Cc1ccc([N+](=O)[O-])s1` gave Sa ugtP lethal 100* and RN4220 kill 100*.
For COC(=O)C1=C(C(=O)OC)[N+]2=C3N(C(=O)NC2(C)C)C(CO)C[C@@]32c3ccccc3N(Cc3ccccc3)C12 (stereo partly drawn) the results were Sa ugtP lethal 0 and RN4220 kill 3.
Screening COc1ccc(C2CC(=O)C=C(c3cccc(Cl)c3)C2)cc1OC (stereo not drawn) returned Sa ugtP lethal 3 and RN4220 kill 5.
COc1cccc(C(=O)NC(=S)Nc2ccc(N3CCCC3)cc2)c1 was read as Sa ugtP lethal 87*, RN4220 kill 3, CCHF vOTU inh 13, BJeLR lethal 4 and PfHsp40 rescue 1.
`CSC1=N/C(=C\c2ccccc2)C(=O)N1C` gave Sa ugtP lethal 5, RN4220 kill 4, CCHF vOTU inh 2, BJeLR lethal -12 and PfHsp40 rescue 40*.
Screening Cc1c(CN(C)C)c2c(n1C)C(=O)c1ccc(Br)cc1-2 returned Sa ugtP lethal 0, RN4220 kill 5, CCHF vOTU inh -17, BJeLR lethal -8 and PfHsp40 rescue 1.
For CCN(Cc1ccccc1)c1ccc(/C=N/N=C(N)N)cc1 the results were CCHF vOTU inh -12, BJeLR lethal 15 and PfHsp40 rescue 2.
C/C(=N\NC(=O)c1ccccc1Cl)c1ccccn1 was read as CCHF vOTU inh 0, BJeLR lethal 48 and PfHsp40 rescue 0.
CCCCNc1c(-c2ccc(OC)c(SC(C)CC)c2)nc2cnccn12 (stereo not drawn) was read as CCHF vOTU inh -2 and PfHsp40 rescue 18.
CCc1ccc([C@@H]2CC=C(C(=O)O)[C@H](c3ccc(Cl)cc3)N2S(=O)(=O)c2ccc(C)cc2)cc1 was read as CCHF vOTU inh 22 and PfHsp40 rescue 281*.
For C(=NNc1ccc2nncn2n1)c1ccco1 the results were Sa ugtP lethal 3 and RN4220 kill 0.
`COC(=O)C1=C(c2ccc(-c3ccccc3)c(F)c2)CC2CCC1N2C(=O)N1CCc2cc(OC)c(OC)cc2C1` (stereo not drawn) gave Sa ugtP lethal -11 and RN4220 kill 2.
Nc1nn2c(-c3ccccc3)cc(=O)[nH]c2c1N=Nc1ccc(Br)cc1 was read as Sa ugtP lethal 100*, RN4220 kill 100*, CCHF vOTU inh -9 and PfHsp40 rescue 0.
Screening COc1ccc(C=Nn2c(C)nc3ccccc3c2=O)cc1 returned Sa ugtP lethal -2 and RN4220 kill 2.
C[C@@H]1CN(c2ccc(N3CCN(C(=O)OC(C)(C)C)C[C@H]3C)cc2C#N)C[C@H](C)O1 was read as CCHF vOTU inh 17.
CN(C)CCN=Cc1c(O)n(Cc2ccc3c(c2)OCO3)c(=O)c2ccccc12 was read as Sa ugtP lethal 1, RN4220 kill -1, CCHF vOTU inh -11, BJeLR lethal 5 and PfHsp40 rescue 0.
For Fc1ccc(CO/N=C/C2=C(Cl)c3ccccc3CC2)cc1 the results were CCHF vOTU inh 9, BJeLR lethal 3 and PfHsp40 rescue 0.
Cc1nc(SCc2ccccc2F)c2cnn(-c3ccccc3)c2n1 was read as Sa ugtP lethal active, RN4220 kill 97 and BJeLR lethal 4.
`CC(O)C1CNC(=O)C(=O)N1CCc1cc(C(F)(F)F)cc(C(F)(F)F)c1` (stereo not drawn) gave Sa ugtP lethal -1 and RN4220 kill 2.
`O=C(Nc1ccc(Cl)cc1)/C(=C/c1cccc(O)c1)c1nc2ccccc2s1` gave Sa ugtP lethal 89*, RN4220 kill 69, CCHF vOTU inh 6, BJeLR lethal 38 and PfHsp40 rescue -1.
Cc1c(C=NNC(=O)C(C)(C)Oc2ccc(Cl)cc2)cnn1C was read as Sa ugtP lethal 6 and RN4220 kill 7.
For Nc1nc(Cn2nnc(-c3ccccc3F)n2)nc(N2CCOCC2)n1 the results were Sa ugtP lethal -1, RN4220 kill -1, CCHF vOTU inh 7, BJeLR lethal -3 and PfHsp40 rescue 40*.
`COc1ccc(NC(=O)NNC(=O)c2cc3ccccc3cc2O)cc1` gave Sa ugtP lethal -2, RN4220 kill 4, CCHF vOTU inh 3, BJeLR lethal 0 and PfHsp40 rescue 90*.
O=C1NC[C@@H](Cc2cccc3ccccc23)N(CCc2cc(C(F)(F)F)cc(C(F)(F)F)c2)C1=O was read as CCHF vOTU inh 20, BJeLR lethal 6 and PfHsp40 rescue 44*.
